{"source": "paper PMC12136788", "binders": {"B1": {"name": "chr3:139078181:139078182:-_ENSG00000184432_ENST00000507777|hu_mus|FALSE|FALSE (ssRNA)", "RNA": "GGGAGUUCUACAGUCCGACGAUCCUGACUGGGUAAGUAAGUUCGGGCCAGGAAGGCAGCUUCUGGGAGUCUUCCUGUUCUGAUCAAGAGCUCUAGGCAAGCAUCAAGCUUGCCCUGUAAAAAAUAGCUCAUGAAUGCCACGUUCAACAGAGGAUUGAGCAUCA"}, "B2": {"name": "chr16:45382771:45382772:-_ENSMUSG00000022661_ENSMUST00000163230|mus_mus|mus_mus_mus_hu_True|38_68 (ssRNA)", "RNA": "GGGAGUUCUACAGUCCGACGAUCCUGGGUCAUGUUAUAAGACAAAUGGACAGGGAGGGCAUGCUUCUGUAAAGAUGUGAGCUAUUGUCUAAGACUAACAAUAUUGCUCUAGCUAUAAAAAUAAGUUAAAUGAAUAAGUUAAGACAACAGAGGAUUGAGCAUCA"}, "B3": {"name": "chr1:151039735:151039736:+_ENSG00000213190_ENST00000368921|hu_mus|FALSE|FALSE (ssRNA)", "RNA": "GGGAGUUCUACAGUCCGACGAUCCCCAGGCCUUCCAGCUCCGACAGAUCCAGUUCUGGGAUGGGCAUCCUCCAGAAAAGAAAGGAGCUGUACUGGCUACUUACAGGGUCCCUCAUGAUCCCCUGUUAGCAAUGAAUGACUAGGCAACAGAGGAUUGAGCAUCA"}, "B4": {"name": "chr8:35894604:35894605:-_ENSMUSG00000031529_ENSMUST00000033929|mus_hu|FALSE|FALSE (ssRNA)", "RNA": "GGGAGUUCUACAGUCCGACGAUCCUAUAGCAAUGCUUUAUAGAAGACAAACAGCUUAUUUCUAGGCUGUCAGGGACUUCUAGAAUAUUGAUGUUGUUAUUAGAAACAAUCCUCUGUAAUCCAGUCCCAGGUUGAAAUCUGAUCCAACAGAGGAUUGAGCAUCA"}, "B5": {"name": "chr16:45382771:45382772:-_ENSMUSG00000022661_ENSMUST00000163230|mus_mus|mus_mus_mus_hu_True|18_68 (ssRNA)", "RNA": "B2 RNA with G105U, C106A, A117U, U121A, A123U, G124A, U125A, U126G"}, "B6": {"name": "chr7:19156472:19156473:-_ENSG00000122691_ENST00000242261|hu_mus|FALSE|FALSE (ssRNA)", "RNA": "GGGAGUUCUACAGUCCGACGAUCGCUGCAGCUUGCCAUCUUGGAGUCCAGCUCGUCGCUCUGCAGGACCUGGUACAGGAAGUCGAUGUACCUGGCCGCCAGUUUGAGGGUCUGAAUCUUGCUCAGCUUGUCCGAGGGCAGCGUCAACAGAGGAUUGAGCAUCA"}, "B7": {"name": "chr12:39756943:39756944:-_ENSG00000139116_ENST00000544797|hu_mus|hu_hu_hu_mus_False|28_58 (ssRNA)", "RNA": "GGGAGUUCUACAGUCCGACGAUCGGUUUGGCUGUUACCCCCAAGGGAAUCCUGCAAGAGUCUUGUCAGCUUAGAGUCUCUAUAGGGGACAUGGGUGGCUCUCUUGCUCUUGUCUCCCAAGGCGCUGAUUACAUUCCCAAGAGCCAACAGAGGAUUGAGCAUCA"}, "B8": {"name": "chr8:95500983:95500984:-_ENSG00000164944_ENST00000437199|hu_hu|hu_hu_hu_mus_True|8_88 (ssRNA)", "RNA": "GGGAGUUCUACAGUCCGACGAUCAGAACACAUCUAUCGAGUAAAGGGAGCGUACAUACGGCCUCUACCACUGCCUCCACUAACAAACUUUCCUCUCGAGCCUCCACUGCCGCUAUUUGUACUAGCCCCAGGAAGGUCCAGGCCCAACAGAGGAUUGAGCAUCA"}, "B9": {"name": "chr17:90989275:90989276:-_ENSMUSG00000024109_ENSMUST00000160844|mus_mus|motif|central (ssRNA)", "RNA": "GGGAGUUCUACAGUCCGACGAUCAGAUGUUGUCUUGAAUUGGAAAAAUAGAUGCAUAGAGGUGUAGGCUUGCAAUGUAGCGGAGGCAACAUAGCUCGAUUUGGUCUUGAAGGUGACAGGAUCUGCGAUGAUGUUCCUGAAUCCCAACAGAGGAUUGAGCAUCA"}, "B10": {"name": "chrX:103214973:103214974:+_ENSMUSG00000031231_ENSMUST00000033582|mus_hu|FALSE|FALSE (ssRNA)", "RNA": "GGGAGUUCUACAGUCCGACGAUCAACAAUACAGAAAGUGGCUCCACUAGCUAAUACAGCAUUACCGUAUUUGUCAUGAAAAUCAGGUGUACGUUUCUGGUGGCUCUGCCUUGCCAUUGUUUGCUGAAUGCUUCGAACUUGGAGCAACAGAGGAUUGAGCAUCA"}, "B11": {"name": "chr2:35989780:35989781:-_ENSMUSG00000026889_ENSMUST00000028251|mus_hu|FALSE|FALSE (ssRNA)", "RNA": "GGGAGUUCUACAGUCCGACGAUCGCAUUCUCCAGGGGAAGAGUUUUGGUUUCUGCUUCCAUCAAUGUCUAUGAAAUACUCGUGGCCUCGGCGUGGUGCUCUCAGCUCAUGCCCGGAAACCAGGUCCCGACGCCGCGGUCAGACCAACAGAGGAUUGAGCAUCA"}, "B12": {"name": "37444673_37445709_2339_CDS_ENSMUSG00000026113_ENSMUST00000027287|mouse|control|control (ssRNA)", "RNA": "GGGAGUUCUACAGUCCGACGAUCGUAGAGCUGCCGCAGGAAGCCACCGUCGUGCAGGCAGUUCCUCAGCUUGAUGAUAAAGCCACAGAUGAGGGCUGUCAGGGUUUGGCAGAAGACGACGUCACGGCGAUACUGCAGGCUGAGCAACAGAGGAUUGAGCAUCA"}, "B13": {"name": "chr5:106037793:106037794:+_ENSMUSG00000054720_ENSMUST00000067924|mus_mus|motif|central (ssRNA)", "RNA": "GGGAGUUCUACAGUCCGACGAUCUGUUGUCUUGUGUGGAAAAGGAAAAAAAAAUAAUAUAGGAAAGGCAUUAGGACGGCCGGAUUCUUUAUAUUGUAUUUGGUAGAAGCAUGUUUCAGUCAUACUCUGAUGAAAAAUAAGUUACAACAGAGGAUUGAGCAUCA"}, "B14": {"name": "chrX:119742084:119742085:+_ENSG00000232119_ENST00000371317|hu_hu|FALSE|FALSE (ssRNA)", "RNA": "GGGAGUUCUACAGUCCGACGAUCAAAAGGAUAUUUGUGAAGUAAUCUUAGGGUUGGAUAAAAAGGCCCUUCUCUUUGUCUAAAAAAGAGUAAUUCUCCAUUUACUGUAAGGAUUUCUAUAUGUUCAUGGCAUCGGACUAUUUUCAACAGAGGAUUGAGCAUCA"}, "B15": {"name": "chr5:106037793:106037794:+_ENSMUSG00000054720_ENSMUST00000067924|mus_mus|FALSE|FALSE (ssRNA)", "RNA": "B13 RNA with G77U, G78A, G81U, G82A"}, "B16": {"name": "chr11:9308113:9308114:-_ENSG00000166471_ENST00000528080|hu_hu|motif|central (ssRNA)", "RNA": "GGGAGUUCUACAGUCCGACGAUCAUUAGGCAGAAAUGGUGUUAUUCUCAAAAAUAUAAUGUAGUUAAUGAGAUGUUCUCGGUGACGUUCAACCUGCUGUGACCAUUUUACUGCUUUCUCUGUUAGGUAUUUGUAUACAACUGGCAACAGAGGAUUGAGCAUCA"}, "B17": {"name": "chr14:46222469:46222470:-_ENSMUSG00000037697_ENSMUST00000051310|mus_hu|FALSE|FALSE (ssRNA)", "RNA": "GGGAGUUCUACAGUCCGACGAUCAUUCUCUGAAACUGAGGUAGGUUCUUUAGCUGGGUUGAGAAAGCUUGGCUUCAUAUGUUCAUAAGGUAAAGGAUUUGAAGUAUUGUACCAGUGGAUCUGGACAGGUGAAAUGUUGCUGUACAACAGAGGAUUGAGCAUCA"}, "B18": {"name": "57185256_57189016_303_CDS_ENSG00000146143_ENST00000607273|human|control|control (ssRNA)", "RNA": "GGGAGUUCUACAGUCCGACGAUCUUCAUCUUCUAAGUUUUCUCUGUAGGAAAACUUGAGCUUCCGAAGCUCACUCUCCAACUUACUCUGGUAUUGUUCAGUUCCUUUCACAUAGCUCACUCCAAGAUUUUCAACUGAUUUUAACAACAGAGGAUUGAGCAUCA"}, "B19": {"name": "chr21:32491406:32491407:-_ENSG00000156299_ENST00000286827|hu_hu|motif|central (ssRNA)", "RNA": "GGGAGUUCUACAGUCCGACGAUCCAUAGUAUUUUAAACCCUUCUUAGGAAGUGGACAUUGUGACAUGGGAAAAGAAAAAGCGGUAAACCUUUUUUUAAAAAAAAAAAAAAAAUUGAAAGUGCUAUAACUUGUUUUUCUUCUUACAACAGAGGAUUGAGCAUCA"}, "B20": {"name": "chr5:106037793:106037794:+_ENSMUSG00000054720_ENSMUST00000067924|mus_hu|motif|central (ssRNA)", "RNA": "GGGAGUUCUACAGUCCGACGAUCCUUUGUGUACAUUUUGUGUGAAAAGGAAAAAAAAAUAGGAAAGGCAUUAAGACGGCCGGAUUAUUUAUACUGUAUUUGGUAGAAGCGUGUUUCAGUCAAACUUUAACGAAAAAUAAGUUACAACAGAGGAUUGAGCAUCA"}, "B21": {"name": "chr14:57521665:57521666:+_ENSMUSG00000021945_ENSMUST00000022511|mus_mus|FALSE|FALSE (ssRNA)", "RNA": "GGGAGUUCUACAGUCCGACGAUCAACAACGUCAUCAUCAUCUUCUACUGAUGAGUUCUGAAACUUACUAGAUCUAGACACUAAAGGAUUAGGUGGGCCACUAAAUGAAUUUCCUACGUUCGUGAGACUAGUUGCCAUGGCUGUCAACAGAGGAUUGAGCAUCA"}, "B22": {"name": "chr4:76721835:76721836:+_ENSG00000138768_ENST00000264904|hu_mus|hu_hu_hu_mus_True|58_108 (ssRNA)", "RNA": "GGGAGUUCUACAGUCCGACGAUCGUUGGCUGGGGUUUUCUGAGACGCUCUGGAAUAUAACUCAUGUUUGCUAAUAAUCCUAGUUUCCUCUAUGAAAUUCUCUUUGCCAAUCCUCUUCUCUAUUAGUUGCUUUAGUUUCUCUUUCAACAGAGGAUUGAGCAUCA"}}, "note": "Residue numbers refer to the chain shown, from its start. In all, about 24,000 sequences were measured (“enrichment r”: median about 0.99, highest 2% from about 3.7 on). Shown is part of a subset that was picked to be rich in the highest values.", "data": [{"molecular_target": "T1, UNK ZnF1-3 (human, UniProt Q9C0B0 31-174)", "T1 sequence": "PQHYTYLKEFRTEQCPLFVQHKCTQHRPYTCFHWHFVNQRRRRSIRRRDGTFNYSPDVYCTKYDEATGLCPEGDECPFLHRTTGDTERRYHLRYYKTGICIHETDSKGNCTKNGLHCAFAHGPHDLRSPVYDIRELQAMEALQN", "experiment": "nsRBNS (natural sequence RNA bind-n-seq); RBNS binding buffer (assumed for nsRBNS): 25 mM Tris pH 7.5, 150 mM KCl, 3 mM MgCl2, 0.01% Triton X-100, 500 ug/ml BSA, 20 U/ml SUPERase-In, 4 C; UNK is unkempt and MSI1 is Musashi-1; names of the RNAs are library labels; protein concentration not given here; high values mean tight binding", "units": {"binding signal": "enrichment R"}, "values": [{"binder": "B1", "binding signal": 0.848}, {"binder": "B2", "binding signal": 9.94}, {"binder": "B3", "binding signal": 1.11}, {"binder": "B4", "binding signal": 0.4}, {"binder": "B5", "binding signal": 5.64}, {"binder": "B6", "binding signal": 0.84}, {"binder": "B7", "binding signal": 0.774}, {"binder": "B8", "binding signal": 1.68}, {"binder": "B9", "binding signal": 1.21}, {"binder": "B10", "binding signal": 1.13}, {"binder": "B11", "binding signal": 0.583}, {"binder": "B12", "binding signal": 1.01}, {"binder": "B13", "binding signal": 5.1}, {"binder": "B14", "binding signal": 0.455}, {"binder": "B15", "binding signal": 4.57}, {"binder": "B16", "binding signal": 1.85}, {"binder": "B17", "binding signal": 1.5}, {"binder": "B18", "binding signal": 0.6}, {"binder": "B19", "binding signal": 1.34}, {"binder": "B20", "binding signal": 3.77}, {"binder": "B21", "binding signal": 1.09}, {"binder": "B22", "binding signal": 0.387}]}]}
